High-throughput results (PubChem)
Compounds with a hit are over-represented: about 7.5% of the library has one in this group of screens.
TSHR antagonist: antagonists of human thyroid stimulating hormone receptor; activity change, negative = inhibition, % at 11.5 µM; hit rate 0.2% among 330,000; P16473; TSHR-expressing cells, TSH-stimulated cAMP HTRF, 2 h; active compounds read low;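 active = activity change below a set negative limit, meaning inhibition stronger than a set level, cut at about -70% in these data; inconclusive = activity change between two set negative limits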
Target sequence (P16473 whole entry, looked up): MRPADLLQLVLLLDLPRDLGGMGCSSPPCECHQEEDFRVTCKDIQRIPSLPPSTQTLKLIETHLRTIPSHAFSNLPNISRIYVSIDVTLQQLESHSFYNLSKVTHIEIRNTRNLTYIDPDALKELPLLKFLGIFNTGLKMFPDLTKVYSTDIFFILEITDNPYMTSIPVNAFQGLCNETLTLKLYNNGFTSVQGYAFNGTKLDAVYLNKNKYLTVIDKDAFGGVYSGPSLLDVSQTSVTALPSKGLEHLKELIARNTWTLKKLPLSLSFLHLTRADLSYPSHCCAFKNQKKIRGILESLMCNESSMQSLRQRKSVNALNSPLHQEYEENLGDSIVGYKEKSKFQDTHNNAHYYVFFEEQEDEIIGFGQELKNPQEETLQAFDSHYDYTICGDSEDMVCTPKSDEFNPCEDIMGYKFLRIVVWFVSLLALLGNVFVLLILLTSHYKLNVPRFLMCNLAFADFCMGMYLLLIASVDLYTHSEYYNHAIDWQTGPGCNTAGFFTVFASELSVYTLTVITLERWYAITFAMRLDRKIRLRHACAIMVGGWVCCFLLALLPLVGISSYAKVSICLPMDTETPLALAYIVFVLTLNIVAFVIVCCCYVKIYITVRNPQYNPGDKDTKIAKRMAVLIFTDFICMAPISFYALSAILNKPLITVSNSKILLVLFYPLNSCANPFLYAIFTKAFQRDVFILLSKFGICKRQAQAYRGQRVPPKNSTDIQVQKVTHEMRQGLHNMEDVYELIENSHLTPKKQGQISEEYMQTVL
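TSHR-expressing cells were treated with compounds, then stimulated with TSH at EC80 (4nM final) for 2 hours at 37 deg C. Cellular cAMP was measured by HTRF competition between lysate cAMP and cAMP-d2 for a cryptate-labelled anti-cAMP antibody.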
ELG1 DNA repair: ELG1-dependent DNA repair inhibition | Potency, µM (top dose mostly 46.1 µM), usual class: inhibitors | hit rate 2.3% among 330,000 | HEK293T ELG1-luciferase reporter, luminescence, 16 h; DNA damage induced by 5-fluorouridine; also: nearly all actives have a fitted effect of over 55% in size
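Luminescence from the luciferase reporter, measured 30 min after ONE-Glo reagent at room temperature, was the read-out. Beforehand, 2,000 cells per well were exposed for 16 hr at 37 °C to 5-fluorouridine together with compound or vehicle.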
B2AR arrestin: beta2AR (human) beta-arrestin recruitment activity; P07550; beta-arrestin recruitment to beta2AR, cell-based reporter; Potency, µM (series often up to 46.1 µM), actives largely listed as activators; hit rate 0.02% among 330,000; also: nearly all actives have a fitted effect of over 65% in size
Gal4-VP16 FLuc: inhibits Gal4-VP16 luciferase reporter, ROR gamma counter-screen; Drosophila S2 Gal4-VP16 UAS-luciferase, luminescence, 20 h; Potency, µM (doses to about 53.6 µM), usual class: inhibitors; hit rate 3.5% among 310,000; AID 2546;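 also: Gal4-VP16 expression switched on by copper sulfate through the metallothionein promoter; nearly all actives have a fitted effect of over 50% in size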
RORg inh: ROR gamma (mouse) transcription inhibition. P51450. AID 2551. hit rate 5.4% among 310,000. Potency, µM (series often up to 53.6 µM), hits mostly inhibitors. Drosophila S2 Gal4-RORgamma UAS-luciferase reporter, 20 h; also: nearly all actives have a fitted effect of over 60% in size
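Stably transfected Drosophila Schneider cells are the test system, with ROR gamma fused to Gal4 and luciferase under UAS control; luminescence is read after 20 hr of 700 uM copper sulfate induction at ambient temperature.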
Of the large screens only hits and unclear results are named; the others gave an inactive call; ! = repeats disagree. Unless noted, calls follow the shape of the dose curve; as a rule, active = well fitted curve in the direction sought with a large enough effect; inconclusive = small, poorly fitted or top-dose-only effect, or another doubt; inactive = no such curve, though single readings can be large; an effect the other way counts as inactive or inconclusive.

CCCn1nnnc1NC(=O)c1cccs1	Gal4-VP16 FLuc 2.82µM, RORg inh 0.891µM
COC(=O)[C@@H](NC(=O)O[C@@H]1C(=O)c2cc(OC)ccc2O[C@H]1c1ccc(OC)c(Br)c1)C(C)C	none (no result: TSHR antagonist, ELG1 DNA repair, B2AR arrestin)
Cc1c(Cl)cccc1NC(=S)N=Nc1c(O)n(CN2CCOCC2)c2ccccc12	Gal4-VP16 FLuc 5.01µM, RORg inh 1.78µM
O=C(O)c1ccccc1-c1c2cc(Br)c(=O)c(Br)c-2oc2c(Br)c(O)c(Br)cc12	Gal4-VP16 FLuc inconclusive (no result: TSHR antagonist, ELG1 DNA repair, B2AR arrestin)
COc1ccc(C(C[N+](=O)[O-])C2(c3ccc(OC)c(OC)c3)C(=O)c3ccccc3C2=O)cc1 (centres undefined)	ELG1 DNA repair inconclusive, Gal4-VP16 FLuc 17.8µM, RORg inh inconclusive
O=C(CN1C(=O)c2ccccc2S1(=O)=O)c1ccc2c(c1)OCCCO2	ELG1 DNA repair 1.03µM, Gal4-VP16 FLuc 0.708µM, RORg inh 0.282µM
Cc1ccc(-n2c(O)c(C=NCc3ccccn3)c3ccccc3c2=O)cc1C	ELG1 DNA repair inconclusive, Gal4-VP16 FLuc 22µM, RORg inh 10µM
CCOc1ccccc1NC(=S)N1CCN(c2ccc(OC)cc2)CC1	Gal4-VP16 FLuc 18µM, RORg inh 11µM
COc1ccc(/C=N/NC(=O)c2ccc(C)cc2)cc1CN1CCN(c2ccc(F)cc2)CC1	ELG1 DNA repair inconclusive
Nc1nonc1-n1nnc(C(=O)N/N=C/c2ccc(OCc3ccc(F)cc3)cc2)c1COc1ccccc1	Gal4-VP16 FLuc inconclusive, RORg inh 7.1µM
Cc1oc(-c2ccccc2)nc1CS(=O)CC(=O)NC1CCCC1 (centres undefined)	none
O=C(CSc1nnc(-c2ccccn2)n1Cc1ccccc1)Nc1ccc2c(c1)OCO2	ELG1 DNA repair 21µM
CC1=CC(C)(C)N2C(=O)C(=O)c3cc(OC(=O)c4ccco4)cc1c32	none
Cn1c(=O)c2c([nH]c(=S)n2Cc2ccc(Cl)cc2)n(C)c1=O	Gal4-VP16 FLuc inconclusive, RORg inh 12.6µM
COc1ccc(C2OC3=C(Nc4cc(C)c(C)cc4N3)C2=O)cc1 (centres undefined)	ELG1 DNA repair inconclusive, Gal4-VP16 FLuc inconclusive
CC(C)c1nnc(NC(=O)c2cccc(-n3cnnn3)c2)s1	none
O=C(NNC(=O)c1cnccn1)c1ccc(Cl)c(Cl)c1	ELG1 DNA repair inconclusive, Gal4-VP16 FLuc 10µM, RORg inh 6.3µM
C[C@@]12C(=O)N(Cc3ccccc3)CC(=O)N1[C@H](/C=C/c1ccccc1)[C@@H]1C(=O)N(c3ccccc3)C(=O)[C@@H]12	ELG1 DNA repair inconclusive
CCOc1cc(CNCCc2ccc(S(N)(=O)=O)cc2)ccc1OCc1ccccc1	none
CC(C)(C)c1cc(C(=S)N2CCCC2)cc(C(C)(C)C)c1O	Gal4-VP16 FLuc 5µM, RORg inh 6.3µM
Clc1ccc(/C=N/Nc2nnc(-c3ncc[nH]3)c3ccccc23)cc1	Gal4-VP16 FLuc 3.2µM, RORg inh 1.3µM
CCOC(=O)C1CCN(CC(=O)Nc2c(C(=O)OC)[nH]c3ccc(Cl)cc23)CC1	ELG1 DNA repair 21µM, Gal4-VP16 FLuc 10µM, RORg inh inconclusive
C/C(=N\NC(=O)c1ccc(Cl)cc1)c1ccc(Br)s1	ELG1 DNA repair inconclusive, Gal4-VP16 FLuc 1.1µM, RORg inh 0.35µM
Cc1ccc(NC2=C(Cl)C(=O)c3ccccc3C2=O)cc1	ELG1 DNA repair inconclusive, Gal4-VP16 FLuc inconclusive, RORg inh inconclusive
CC1CCC2CC1C2(C)C (centres undefined)	none (no result: TSHR antagonist, ELG1 DNA repair, B2AR arrestin)
O=C1NC(=Nc2ccccc2)S/C1=C\c1cccs1	ELG1 DNA repair inconclusive
CCOC(=O)N1CCC(NC(=O)CCS(=O)(=O)c2ccc3c(c2)CCN3C(=O)CC)CC1	RORg inh inconclusive
Cc1cc(-c2n[nH]c(=S)n2/N=C/c2ccc(C)o2)n[nH]1	none
CCNC(=S)N1CCN(c2ccccc2OCC)CC1	none
CCN(CC)C1CCN(Cc2cn[nH]c2-c2ccc(OC)c(F)c2)C1 (centres undefined)	none
CCCn1nc(C(=O)Nc2nc(-c3ccccn3)cs2)c2ccccc2c1=O	ELG1 DNA repair 7.3µM (no result: Gal4-VP16 FLuc, RORg inh)
Cc1onc(-c2c(F)cccc2Cl)c1C(=O)N[C@H]1C(=O)N2[C@H]1SC(C)(C)[C@H]2C(=O)O	none (no result: TSHR antagonist, ELG1 DNA repair, B2AR arrestin)
CC(C)CC1Nc2ncnc(N3CCCCC3)c2N(Cc2ccc(Br)cc2)C1=O (centres undefined)	none (no result: Gal4-VP16 FLuc, RORg inh)
Cc1ccc(NC(=O)CS(=O)CC(=O)N(CC(=O)NC(C)(C)C)c2cccc(C)c2C)cc1 (centres undefined)	none
COc1cccc(Nc2ncc3nc(-c4cc(F)cc(F)c4)c(=O)n(CCC#N)c3n2)c1	none (no result: TSHR antagonist, ELG1 DNA repair, B2AR arrestin)
Cc1ccc2nc(NNC(=O)c3ccc4c(c3)OCCO4)sc2c1	Gal4-VP16 FLuc inconclusive, RORg inh 4.47µM
Cc1nc(C)c(C(=O)N/N=C/c2c[nH]c3ccccc23)s1	ELG1 DNA repair inconclusive
CCOC(OCC)c1cn(Cc2ccc(C(=O)c3ccccc3)cc2)nn1	Gal4-VP16 FLuc 18µM, RORg inh inconclusive
O=C(c1ccccc1)c1nc2c(n1O)CCCCC2	ELG1 DNA repair inconclusive
Cc1nnc(NC(=O)CSc2nnc(-c3ccco3)o2)s1	Gal4-VP16 FLuc 5µM, RORg inh 1.6µM
C[n+]1cccc(C(=O)Nc2ccccc2)c1	none
CC(C)(C)C1CCc2c(C(=O)NNC(=O)/C=C/C(=O)O)csc2C1 (centres undefined)	Gal4-VP16 FLuc 14.1µM, RORg inh inconclusive
S=c1[nH]nc(CCSCc2ccccc2)n1-c1ccccc1	RORg inh 2.8µM
COc1ccc(-n2ncc3c(N4CCCCC4)ncnc32)cc1	ELG1 DNA repair inconclusive, Gal4-VP16 FLuc 2µM, RORg inh 5µM
CCCn1c(Nc2nc3ccccc3n2C)nc2ccccc21	ELG1 DNA repair inconclusive, B2AR arrestin inconclusive
COC(=O)c1ccccc1NC(=S)NC(=O)CC(C)C	Gal4-VP16 FLuc inconclusive, RORg inh 13µM
CC(=O)Nc1ccn(C2CC3OCC(NC(=O)C(NC(=O)OC(C)(C)C)C(C)OCc4ccccc4)C3O2)c(=O)n1 (centres undefined)	none (no result: TSHR antagonist, ELG1 DNA repair, B2AR arrestin)
COc1ccc(C(=O)Nc2ccc3ccccc3n2)c(OC)c1OC	ELG1 DNA repair inconclusive, Gal4-VP16 FLuc 10µM, RORg inh 8.91µM
COC(=O)c1ccc(Cn2c(O)c(N=NC(N)=S)c3ccccc32)o1	ELG1 DNA repair inconclusive, Gal4-VP16 FLuc 12.6µM, RORg inh 1.12µM
Nc1nc2ccccc2n1C(=O)c1cccs1	ELG1 DNA repair inconclusive, Gal4-VP16 FLuc 2.82µM, RORg inh 0.891µM
CC(=O)Nc1nc2ccccc2n1CCOc1ccccc1Cl	ELG1 DNA repair inconclusive, Gal4-VP16 FLuc 1.26µM, RORg inh 0.794µM
COc1ccc(C2/C=C\CN(C(=O)C3CCCCC3)C(C)C(=O)N2Cc2ccc(F)cc2)cc1 (centres undefined)	RORg inh inconclusive (no result: TSHR antagonist, ELG1 DNA repair, B2AR arrestin)
O=C(NNc1nc2cc3c(cc2s1)OCO3)c1cccc(F)c1	ELG1 DNA repair inconclusive, Gal4-VP16 FLuc inconclusive, RORg inh 4.47µM
